Source: PubChem BioAssay AID1220 (Sanford-Burnham Center for Chemical Genomics, 2008)
Screen size: about 190,000 compounds; about 1,300 (0.68%) were called active. The full list was thinned out, with actives kept by preference. A number with no mark means an inactive call. Cut-off read from the data, not from the text of the source: active = inhibition above about 50%; inactive = the rest.

What follows are molecules tested against Mannose-6-phosphate isomerase (Homo sapiens) (UniProt P34949) (assay: MPI inhibition at elevated mannose 6-phosphate – biochemical, fluorescence intensity, high mannose 6-phosphate, primary screen (AID 1220)). Conditions: recombinant PMI enzyme, coupled fluorescence intensity; at 20 µM; stronger effect = higher value.
Mannose-6-phosphate isomerase (Homo sapiens), sequence (P34949 whole entry, looked up): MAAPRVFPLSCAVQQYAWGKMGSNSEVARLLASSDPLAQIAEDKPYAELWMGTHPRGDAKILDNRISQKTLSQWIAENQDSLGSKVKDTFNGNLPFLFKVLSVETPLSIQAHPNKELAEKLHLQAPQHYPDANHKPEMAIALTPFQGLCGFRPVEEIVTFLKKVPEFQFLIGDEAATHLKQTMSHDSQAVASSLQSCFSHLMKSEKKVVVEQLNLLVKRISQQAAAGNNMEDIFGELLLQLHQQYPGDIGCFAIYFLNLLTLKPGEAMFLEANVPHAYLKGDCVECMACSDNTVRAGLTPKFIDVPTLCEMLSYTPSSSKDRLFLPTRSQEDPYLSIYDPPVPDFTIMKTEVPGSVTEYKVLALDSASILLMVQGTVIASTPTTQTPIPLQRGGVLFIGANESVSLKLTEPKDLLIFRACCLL

Row | SMILES | inhibition
1 | COc1ccc(NC(=O)c2cc(Br)c(Br)s2)cn1 | 53.2% (active)
2 | CCC(C)(C(=O)NC1CCCCC1)N(C(=O)C1CCC(=O)N1)c1ccc(C)cc1 (stereo unspecified) | -0.7%
3 | CC12CN3CC(C)(CN(C1)C3c1c[nH]c3ccccc13)C2=O (stereo unspecified) | 3.5%
4 | Cc1ccnc(N=Cc2c(O)ccc3oc4c(c23)CCCC4)c1 | 51.1% (active)
5 | O=C(NCCn1ccc2ccccc21)C1CCCCC1 | 1.5%
6 | O=c1c2c(nc3n1CCCCC3)-c1ccccc1CC21CCCCC1 | 1.4%
7 | CCN=c1scc(-c2ccco2)n1/N=C/c1ccc(OC)c(O)c1 | -17.3%
8 | Cc1ccc(NCN2C(=O)C3C4C=CC(C4)C3C2=O)cc1 (stereo unspecified) | 16.9%
9 | COc1ccc(NC(=S)N2CCC(C(O)(c3ccccc3)c3ccccc3)CC2)cc1 | 7%
10 | CC(=O)N1CCC(N(CCCOC(C)C)C(=O)Nc2ccc(C)c(C)c2)CC1 | 0.4%
11 | CC(=O)c1ccc2c3c(cccc13)CC2 | 6%
12 | COc1ccc(-c2cc(C(=O)Nc3c(C)nn(Cc4ccc(Cl)cc4)c3C)no2)cc1 | 1.1%
13 | O=C(COc1cccnc1[N+](=O)[O-])NCc1cccs1 | 3%
14 | CCN(CC)S(=O)(=O)c1cccc(C(=O)N/N=C/c2ccccc2OCC(=O)O)c1 | 2.8%
15 | O=C(CN(C(=O)Cn1nnc(-c2ccccc2F)n1)c1cccc2c1CCCC2)NCc1ccccc1 | 28.1%
16 | COc1ccc(OC)c(NC(=S)NCC(c2cccnc2)N2CCOCC2)c1 (stereo unspecified) | 2.4%
17 | COCc1cc(C)nc(SCC(=O)Nc2ccccc2C)c1C#N | -4.7%
18 | CCN(CC)c1cc(C)c2cc(NC(=O)c3ccc(Br)o3)ccc2n1 | 70.4% (active)
19 | COc1ccccc1Sc1nc(-c2ccccn2)ncc1OC | -3.1%
20 | OCCNC(=S)Nc1ccc(Oc2ccccc2)cc1 | 2.2%
21 | Cc1cc(-n2c(C)cc(C(=O)COc3ccccc3[N+](=O)[O-])c2C)no1 | 9.1%
22 | Cc1ccc(NC(=S)N2CCCN(Cc3ccc(F)cc3)C2)c(C)c1 | -3.7%
23 | COc1ccc(CNC(=S)Nc2cccc(C)c2)cc1 | 7.5%
24 | O=C(COC(=O)CCOc1ccccc1)Nc1ccc(Cl)cn1 | 9.2%

Row | SMILES | inhibition
25 | CCOC(=O)c1ccc(NC(=O)c2n[nH]c(=O)c3ccccc23)cc1 | -0.1%
26 | O=C(O)C1CCC(=O)N1Cc1ccc(F)cc1 (stereo unspecified) | -3.6%
27 | CCC1Sc2ccccc2N(CC(=O)NCc2ccc3c(c2)OCO3)C1=O (stereo unspecified) | -3.8%
28 | Oc1c(C(c2ccccn2)N2CCC(Cc3ccccc3)CC2)cc(Cl)c2cccnc12 (stereo unspecified) | 58.9% (active)
29 | O=C(CN1CCN(C2CCCCC2)CC1)Nc1ccc(Br)cc1 | -11.2%
30 | Clc1ccccc1-c1ccc(/C=N/n2cnnc2)o1 | 6.7%
31 | CCCC(=O)NC(c1cccs1)c1cc([N+](=O)[O-])c2cccnc2c1O (stereo unspecified) | 55.7% (active)
32 | CCOc1cc(NC(=O)CCl)c(OCC)cc1NC(C)=O | 20.4%
33 | Nc1c(C(=O)NCC2CCCO2)c2nc3ccccc3nc2n1-c1ccccc1 (stereo unspecified) | 60.3% (active)
34 | Cc1ccc(S(=O)(=O)c2c(N)n(CCCO)c3nc4ccccc4nc23)cc1 | 8.6%
35 | O=c1c2ccccc2ncn1Cc1cccc2ccccc12 | 7.1%
36 | CC1(C)Oc2ccc(C(=O)N3CCCC3)cc2N(CC(=O)NCc2ccccc2)C1=O | -8.2%
37 | CCn1c(C(C)NC(=O)Cc2ccccc2)nc2ccccc21 (stereo unspecified) | -0.2%
38 | Cc1cccc(OCCOCCN2CCNCC2)c1C | -5%
39 | CCCn1c(C)cc(C(=O)COc2ccc(C)nc2[N+](=O)[O-])c1C | 3.2%
40 | Cn1c2ccccc2c(=O)n2c(=O)c3ccccc3cc12 | 54.4% (active)
41 | COc1c(C(=O)NCCSC(C)(C)C)ccc2ccccc12 | 2.8%
42 | N#CC1=C2SCN(c3ccc(F)cc3)CN2C(=O)CC1c1cccc(F)c1 (stereo unspecified) | 14.8%
43 | CC(/C=C1\SC(=S)N(NC(=O)c2ccc(O)cc2)C1=O)=C\c1ccccc1 | 23.4%
44 | O=C(CSc1ccc2nnc(-c3ccccc3)n2n1)NCc1ccc2c(c1)OCO2 | 2.7%
45 | Cc1ccccc1N=Cc1c(O)n(-c2nccs2)c(=O)c2ccccc12 | 16.2%
46 | Cc1cc(=S)cc(C)n1CCO | -138%
47 | Cc1cc(C)nc(-n2nc(C)cc2NC(=O)CN2CCCC(C)C2)n1 (stereo unspecified) | 4.4%
48 | CCOC(=O)c1sc2nc(CC(=O)OC)nc(N(C)CCc3ccccn3)c2c1C | -1.1%

Row | SMILES | inhibition
49 | COc1ccc(C(CNC(=O)Cc2ccccc2F)N2CCCCC2)cc1 (stereo unspecified) | -1.6%
50 | O=C(N/C(=C\c1ccco1)C(=O)N1CCCC1)c1cccs1 | 8.5%
51 | COc1cc(NS(=O)(=O)c2ccc(C)cc2)c2ncccc2c1 | 32.6%
52 | COc1cc(C(c2sc3nc(C)nn3c2O)N2CCc3ccccc3C2)cc(OC)c1OC (stereo unspecified) | 5.1%
53 | C=CCSC1=N/C(=C\c2ccc(C)o2)C(=O)S1 | 7.9%
54 | O=C(CNC(=O)C1COc2ccccc2O1)N/N=C\c1cccc(O)c1 (stereo unspecified) | -10.8%
55 | COc1ccccc1CN1CCNC(=O)C1CC(=O)NCc1csc(C)n1 (stereo unspecified) | 9.7%
56 | CC1CN(C)C(C)C/C1=N/Oc1ccccc1[N+](=O)[O-] (stereo unspecified) | 42.3%
57 | CC(C)Cn1c(N)c(C(=O)NCC2CCCO2)c2nc3ccccc3nc21 (stereo unspecified) | 59.5% (active)
58 | CC(=O)N1CCc2cc(S(=O)(=O)NC(CC(C)C)C(=O)N3CCn4c3nc3ccccc34)ccc21 (stereo unspecified) | 6.2%
59 | CN1C(=O)c2cccc3c(S(=O)(=O)NCc4ccco4)ccc1c23 | 1.8%
60 | COCCCNC(=S)NNC(=O)c1ccc(S(=O)(=O)N2CCC(C)CC2)cc1 | -5.4%
61 | Cc1cc(N/N=C/c2ccccc2O)nc(-c2ccccc2O)n1 | 48.2%
62 | CCOc1ccc(NC(=O)CSc2nc3c(c(=O)n2C)SC(C)C3)cc1 (stereo unspecified) | 4.9%
63 | Cn1c(SCC(=O)N/N=C/C=C/c2ccco2)nc2ccccc21 | 45.7%
64 | COc1cccc(CN2CCNC(=O)C2CC(=O)NCCn2cccn2)c1OC (stereo unspecified) | 16.7%
65 | CCCc1c(C)c2c(C)[nH]nc2oc1=O | 1.7%
66 | Nc1ccc(Cc2ccc(N)c(O)c2)cc1O | 46.8%
67 | O=S1(=O)NC(=NCCc2ccccn2)c2ccccc21 | -6.8%
68 | CC1(C)CC(c2nc(-c3ccccc3)cs2)CCS1 (stereo unspecified) | 0.5%
69 | COc1cccc(C=Nc2ccc3c(c2)OCCO3)c1O | 34.6%
70 | O=C(Nc1cccn(Cc2c(F)cccc2Cl)c1=O)NC1CCCCC1 | 17.3%
71 | CCc1ccc2c(c1)C(c1cccs1)=NNC(c1cccnc1)=N2 | 3.3%
72 | COc1ccc(-c2cc(C(=O)Nc3cc(C)on3)no2)cc1 | -3.1%

Row | SMILES | inhibition
73 | CC(=O)OCCN(C)c1cc(SC(C)C)c2nonc2c1[N+](=O)[O-] | 24.4%
74 | COCCNC(=O)c1c(N)n(-c2ccccc2)c2nc3ccccc3nc12 | 55.1% (active)
75 | CSc1nc(-c2ccccc2)c(-c2ccccc2)[nH]1 | -9.1%
76 | O=C(NC(=S)Nc1cnc2ccccc2c1)c1ccccc1 | 10.3%
77 | O=C(O)C1=C[C@@H](c2ccc3c(c2)OCO3)C[C@@H](OCCCCO)O1 | 4%
78 | CC(=O)N1N=C(c2cccc([N+](=O)[O-])c2)OC1c1cccc(Br)c1 (stereo unspecified) | 4.5%
79 | O=c1[nH]snc1N1CCOCC1 | -7.2%
80 | N#CC(=C=[N-])c1nc2ccccc2nc1-[n+]1ccccc1 | 1.9%
81 | COC(=O)c1ccc2c(c1)NC(=O)CS2 | -9.2%
82 | O=C(O)C1CCCCC1C(=O)Nc1ccccc1F (stereo unspecified) | 7%
83 | Cc1ccc(-c2cc(C)nc3nc(N)nn23)cc1 | 4.6%
84 | CC1=CC(=O)C=C(C)C1=NOc1ccccc1[N+](=O)[O-] | 54.8% (active)
85 | CC(=O)Oc1cc2oc(=O)cc(C)c2cc1OC(C)=O | 55.7% (active)
86 | O=C(NCc1ccccc1)C1=C[C@@H](c2ccc(Br)cc2)C[C@@H](OCc2ccc(CO)cc2)O1 | 55.2% (active)
87 | Oc1ccc(/C=N/Nc2cc(N3CCCC3)nc(N3CCCC3)n2)cc1 | 58.7% (active)
88 | O=C(/C=C/c1ccco1)c1ccc(O)cc1 | 11.9%
89 | CCCCCn1c(NC(=O)c2ccco2)c(S(=O)(=O)c2ccc(C)cc2)c2nc3ccccc3nc21 | 50.2% (active)
90 | O=C1C=C(NCc2ccccc2)c2ccccc2C1=O | 7.9%
91 | COc1cc2c(cc1OC)-c1cc3ccc4c(c3c[n+]1CC2)OCO4 | 53.6% (active)
92 | CC(=C/c1ccco1)/C=N/NC(=O)CSc1nnc(SCc2ccc(C)cc2)s1 | 49.4%
93 | Cc1ccc(OS(=O)Nc2cccc3nccnc23)cc1 (stereo unspecified) | 5.5%
94 | CCNC(=S)Nc1cc(OCC)c(N2CCOCC2)cc1OCC | 58% (active)
95 | COC(=O)c1cccc(NC(=O)c2cccs2)c1C | 10.7%
96 | CCOC(=O)c1c(-c2ccncc2)csc1N | 23.1%
